From ChEMBL document CHEMBL2218924, “A broad activity screen in support of a chemogenomic map for kinase signalling research and drug discovery” (Biochem J, 2013) come the findings set out here.

Test [1] deals with G protein-coupled receptor kinase 5 (Homo sapiens) (UniProt P34947). The following applies: at 1 µM.
Test [2] has as its target G protein-coupled receptor kinase 6 (Homo sapiens) (UniProt P43250). Conditions: at 1 µM.

Sequence of G protein-coupled receptor kinase 6 (Homo sapiens) (P43250 whole entry, looked up): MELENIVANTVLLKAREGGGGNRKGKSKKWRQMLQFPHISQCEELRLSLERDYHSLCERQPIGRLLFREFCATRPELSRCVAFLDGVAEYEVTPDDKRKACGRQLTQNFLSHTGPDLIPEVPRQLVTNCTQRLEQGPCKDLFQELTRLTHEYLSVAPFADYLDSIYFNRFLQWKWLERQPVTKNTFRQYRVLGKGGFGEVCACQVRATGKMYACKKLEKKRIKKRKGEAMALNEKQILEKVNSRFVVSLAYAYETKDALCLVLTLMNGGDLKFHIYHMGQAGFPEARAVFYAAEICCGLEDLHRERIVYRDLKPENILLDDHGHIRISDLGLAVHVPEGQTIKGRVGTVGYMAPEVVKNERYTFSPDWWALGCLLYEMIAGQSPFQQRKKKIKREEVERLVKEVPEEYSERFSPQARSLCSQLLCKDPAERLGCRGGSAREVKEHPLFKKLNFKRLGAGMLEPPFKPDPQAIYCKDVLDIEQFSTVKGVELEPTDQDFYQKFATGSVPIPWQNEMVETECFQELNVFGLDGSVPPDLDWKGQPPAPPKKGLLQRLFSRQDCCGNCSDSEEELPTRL
Sequence of G protein-coupled receptor kinase 5 (Homo sapiens) (P34947 whole entry, looked up): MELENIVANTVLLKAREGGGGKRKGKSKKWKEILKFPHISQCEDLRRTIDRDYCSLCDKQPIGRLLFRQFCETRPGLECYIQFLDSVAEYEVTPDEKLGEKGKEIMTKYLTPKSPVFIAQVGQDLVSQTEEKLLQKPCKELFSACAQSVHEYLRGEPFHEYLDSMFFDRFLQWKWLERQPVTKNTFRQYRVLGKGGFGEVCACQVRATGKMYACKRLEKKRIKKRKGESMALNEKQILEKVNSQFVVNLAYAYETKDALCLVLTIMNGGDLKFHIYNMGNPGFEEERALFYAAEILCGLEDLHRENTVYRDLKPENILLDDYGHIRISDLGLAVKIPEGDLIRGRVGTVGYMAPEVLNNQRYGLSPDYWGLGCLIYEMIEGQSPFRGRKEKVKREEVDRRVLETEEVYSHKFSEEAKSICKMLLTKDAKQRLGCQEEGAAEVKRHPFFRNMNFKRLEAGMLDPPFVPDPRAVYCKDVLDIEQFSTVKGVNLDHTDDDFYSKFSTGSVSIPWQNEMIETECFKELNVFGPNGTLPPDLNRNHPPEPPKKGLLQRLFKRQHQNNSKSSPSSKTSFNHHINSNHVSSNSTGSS

A word on the residual activity: it is the signal under treatment as a percentage of the control signal. Take `Cn1sc(=O)n(Cc2ccccc2)c1=O`: the residual activity in test [1] and in test [2] was 88% each time.
For the compound `Nc1ccc2ncnc(NCCc3ccc(Oc4ccccc4)cc3)c2c1`, the residual activity in test [1] was 104%; in test [2], 105%.
For `Cc1ccc(S(=O)(=O)/C=C/C#N)cc1`, the residual activity amounted to 96% in test [1] and 92% in test [2].
For `CC(C)[C@H](CO)Nc1nc(Nc2cc(N)cc(Cl)c2)c2ncn(C(C)C)c2n1`, the values for the residual activity in test [1] and in test [2] were 89% and 90%, respectively.
Take `O=c1cc(-c2cccc3c2Sc2ccccc2S3)oc(N2CCOCC2)c1`: the residual activity in test [1] stood at 99%; in test [2], 100%.
On to `O=C(CCCc1ccc(-c2ccccc2F)cc1)Nc1ccc(O)cc1`, for which the residual activity in test [1] and in test [2] was 101% throughout.
As to `CNc1cc2c(Nc3cccc(Br)c3)ncnc2cn1`, the residual activity in test [1] amounted to 109%; in test [2], 95%.
The like results for `CC#CC(=O)Nc1cc2c(Nc3ccc(F)c(Cl)c3)ncnc2cn1` were, in that order, 100% and 95%.
Regarding `C[C@@H](N)[C@H]1CC[C@H](C(=O)Nc2ccncc2)CC1`, the results for the residual activity in test [1] and in test [2] were 92% and 106%, respectively.
With `O=c1cc(N2CCOCC2)oc2c1ccc1ccccc12`, the figures for the residual activity in test [1] and in test [2] were 103% and 96%, respectively.
With `O=C1NC(=O)c2c1c1c3ccccc3[nH]c1n1cncc21`, the values for the residual activity in test [1] and in test [2] were 83% and 82%, respectively.
Turning to `O=C(NC(NC(=S)Nc1ccc(F)c([N+](=O)[O-])c1)C(Cl)(Cl)Cl)C(c1ccccc1)c1ccccc1` (stereo not drawn), the residual activity in test [1] came to 90%; in test [2] it was 100%.
On to `Cc1cc2ncc(-c3ccccc3)nc2cc1C`, for which the residual activity was 106% in test [1] and 95% in test [2].
The like results for `CC(C)(C)c1nc2c3ccc(F)cc3c3c(=O)[nH]ccc3c2[nH]1` were, in that order, 72% and 59%.
The like results for `CO[C@@H]1[C@H](N(C)C(=O)c2ccccc2)C[C@H]2O[C@]1(C)n1c3ccccc3c3c4c(c5c6ccccc6n2c5c31)C(=O)NC4` were, in that order, 82% and 79%.
In the case of `Cn1nc2c3c(cccc31)C(=O)c1ccccc1-2`, the residual activity in test [1] stood at 102%; in test [2] it was 93%.
As to `CCN(CC)CCNC(=O)c1c(C)[nH]c(/C=C2\C(=O)Nc3ccc(Cl)cc32)c1C`, the residual activity in test [1] and in test [2] was 68% throughout.
For the compound `Cc1nc2cc3nc(-c4cccs4)cnc3cc2n1C`, the results for the residual activity in test [1] and in test [2] were 113% and 103%, respectively.
In the same order, the values of `O=c1c(-c2ccc(F)cc2)c(-c2ccncc2)[nH]n1-c1ccc(Cl)cc1` are 101% and 99%.
In the same order, the values of `Cc1nc(-c2ccccc2)c(-c2ccncc2)o1` are 104% and 103%.
As to `NCCNc1ncc(C(N)=O)c(Nc2cccc(C(F)(F)F)c2)n1`, the residual activity in test [1] was 105%; in test [2], 100%.
With `CC(=O)O/N=C1\C(=C2\C(=O)Nc3cc(Br)ccc32)Nc2ccccc21`, the residual activity was determined as 98% in test [1] and 86% in test [2].
In the case of `CO[C@H]1[C@@H](OC)C[C@H](C)[C@@H](OC)C2=CC(=O)C=C(NC(=O)/C(C)=C/C=C/[C@H](OC)[C@@H](OC(N)=O)/C(C)=C/[C@@H]1C)C2=O`, the values for the residual activity in test [1] and in test [2] were 70% and 97%, respectively.
Turning to `Oc1c2ccccc2c2c3c(cccc13)N=N2`, the results for the residual activity in test [1] and in test [2] were 84% and 87%, respectively.
In the case of `c1ccc(-c2n[nH]cc2-c2ccnc3ccccc23)nc1`, the residual activity came to 103% in test [1] and 96% in test [2].
In the same order, the values of `O=C1NC(=O)/C(=C\c2ccc3nccnc3c2)S1` are 103% and 90%.
As to `Cn1cnc2cc3c(Nc4cccc(Br)c4)ncnc3cc21`, the figures for the residual activity in test [1] and in test [2] were 109% and 97%, respectively.
Turning to `COc1cc2ncnc(N3CCN(C(=O)Nc4ccc(Oc5ccccc5)cc4)CC3)c2cc1OC`, the figures for the residual activity in test [1] and in test [2] were 95% and 85%, respectively.
The like results for `O=C(Nc1cccc(Nc2cc(Nc3cccc(C(F)(F)F)c3)ncn2)c1)C1CC1` were, in that order, 102% and 98%.
As for `COc1cc2nccc(Oc3ccc(NC(=S)NC(=O)c4ccccc4C)cc3)c2cc1OC`, the values for the residual activity in test [1] and in test [2] were 98% and 87%, respectively.
Take `CC(C)c1nn(-c2c(Cl)cccc2Cl)c2nc(Cc3ccc(OCCO)cc3)[nH]c(=O)c12`: the residual activity in test [1] was determined as 101%; in test [2], 96%.
As for `O=c1cc(N2CCNCC2)oc2c(-c3ccccc3)cccc12`, the residual activity in test [1] amounted to 81%; in test [2], 102%.
For `Oc1ccc(-c2nc(-c3ccc(F)cc3)c(-c3ccncc3)[nH]2)cc1`, the residual activity in test [1] and in test [2] was 109% each time.
`O=C(Nc1cccc(Nc2nccc(Nc3cccc(C(F)(F)F)c3)n2)c1)C1CC1`: the residual activity in test [1] is 94%; in test [2], 99%.
